Data taken from PubChem BioAssay AID1159580 (chemical genetic matrix, 2015).
About 2,000 (36%) of roughly 5,500 compounds were called active. Not shown: some 18% with an inconclusive outcome. No stated cut-off is given here; in the data, active means normalized growth mostly below about 0.91 (no sharp cut-off); inconclusive means no clear call, values can overlap the other calls; inactive means mostly above about 0.92. This is one part of the list.

Assay: chemical genetic growth profiling, strain panel (AID 1159580);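 further: tested at 20 µM; growth read once vehicle control cultures reached saturation at 30 °C; 1 = growth at the plate median or of vehicle wells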
Conditions: growth OD

Measured: normalized growth

COc1ccc2c(c1)c(CC(=O)OCC(=O)O)c(C)n2C(=O)c1ccc(Cl)cc1
inactive: S. cerevisiae deletion strains, locus YJR075W, strain HOC1, stronger effect = lower value 1.03 | S. cerevisiae deletion strains, locus YKL009W, strain mrt4, stronger effect = lower value 0.951 | S. cerevisiae deletion strains, locus YKL068W, stronger effect = lower value 1.01 | S. cerevisiae deletion strains, locus YKL085W, strain MDH1 (second series), stronger effect = lower value 0.984 | S. cerevisiae deletion strains, locus YKL085W, strain MDH1, stronger effect = lower value 0.984 | S. cerevisiae deletion strains, locus YKL160W, strain elf1, stronger effect = lower value 0.99 | S. cerevisiae deletion strains, locus YKL190W, strain CNB1, stronger effect = lower value 1.01 | S. cerevisiae deletion strains, locus YKR001C, strain vps1, stronger effect = lower value 1.02 | S. cerevisiae deletion strains, locus YKR026C, strain gcn3, stronger effect = lower value 0.991 | S. cerevisiae deletion strains, locus YKR091W, strain srl3, stronger effect = lower value 1 | S. cerevisiae deletion strains, locus YLL001W, strain dnm1, stronger effect = lower value 0.958 | S. cerevisiae deletion strains, locus YLL026W, stronger effect = lower value 0.997 | S. cerevisiae deletion strains, locus YLL041C, strain sdh2, stronger effect = lower value 0.995 | S. cerevisiae deletion strains, locus YLR027C, strain aat2, stronger effect = lower value 0.971 | S. cerevisiae deletion strains, locus YLR039C, strain RIC1, stronger effect = lower value 1.03 | S. cerevisiae deletion strains, locus YLR058C, strain SHM2, stronger effect = lower value 1.02 | S. cerevisiae deletion strains, locus YLR102C, strain apc9, stronger effect = lower value 1.01 | S. cerevisiae deletion strains, locus YLR113W, strain HOG1, stronger effect = lower value 0.991 | S. cerevisiae deletion strains, locus YLR221C, strain rsa3, stronger effect = lower value 0.998 | S. cerevisiae deletion strains, locus YLR258W, strain gsy2, stronger effect = lower value 1 | S. cerevisiae deletion strains, locus YLR262C, strain YPT6 (second series), stronger effect = lower value 0.99 | S. cerevisiae deletion strains, locus YLR262C, strain YPT6, stronger effect = lower value 1.03 | S. cerevisiae deletion strains, locus YLR268W, strain sec22, stronger effect = lower value 1.06 | S. cerevisiae deletion strains, locus YLR320W, strain mms22, stronger effect = lower value 1.01 | S. cerevisiae deletion strains, locus YLR330W, strain CHS5, stronger effect = lower value 1.01 | S. cerevisiae deletion strains, locus YLR342W, strain FKS1 (second series), stronger effect = lower value 1.02 | S. cerevisiae deletion strains, locus YLR342W, strain FKS1, stronger effect = lower value 0.971 | S. cerevisiae deletion strains, locus YLR357W, strain rsc2, stronger effect = lower value 0.946 | S. cerevisiae deletion strains, locus YLR370C, strain arc18, stronger effect = lower value 0.983 | S. cerevisiae deletion strains, locus YLR371W, strain rom2, stronger effect = lower value 1.02 | S. cerevisiae deletion strains, locus YLR384C, strain iki3, stronger effect = lower value 0.982 | S. cerevisiae deletion strains, locus YLR418C, strain cdc73, stronger effect = lower value 1.03 | S. cerevisiae deletion strains, locus YML016C, strain PPZ1, stronger effect = lower value 1 | S. cerevisiae deletion strains, locus YML032C, strain rad52, stronger effect = lower value 1.02 | S. cerevisiae deletion strains, locus YML120C, strain ndi1, stronger effect = lower value 0.982 | S. cerevisiae deletion strains, locus YML124C, strain tub3, stronger effect = lower value 1.02 | S. cerevisiae deletion strains, locus YMR058W, strain fet3, stronger effect = lower value 0.995 | S. cerevisiae deletion strains, locus YMR078C, strain ctf18, stronger effect = lower value 1.01 | S. cerevisiae deletion strains, locus YMR125W, strain sto1, stronger effect = lower value 1 | S. cerevisiae deletion strains, locus YMR129W, stronger effect = lower value 1.01 | S. cerevisiae deletion strains, locus YMR205C, strain PFK2, stronger effect = lower value 0.976 | S. cerevisiae deletion strains, locus YMR223W, strain ubp8, stronger effect = lower value 1.02 | S. cerevisiae deletion strains, locus YMR231W, strain pep5, stronger effect = lower value 0.991 | S. cerevisiae deletion strains, locus YMR263W, strain SAP30, stronger effect = lower value 1.02 | S. cerevisiae deletion strains, locus YMR307W, strain GAS1, stronger effect = lower value 1.04 | S. cerevisiae deletion strains, locus YNL067W, strain RPL9B, stronger effect = lower value 1.03 | S. cerevisiae deletion strains, locus YNL071W, strain lat1, stronger effect = lower value 1.01 | S. cerevisiae deletion strains, locus YNL128W, strain TEP1, stronger effect = lower value 1.02 | S. cerevisiae deletion strains, locus YNL153C, strain GIM3, stronger effect = lower value 1.02 | S. cerevisiae deletion strains, locus YNL183C, strain NPR1, stronger effect = lower value 0.868 | S. cerevisiae deletion strains, locus YNL209W, strain ssb2, stronger effect = lower value 1.01 | S. cerevisiae deletion strains, locus YNL233W, strain BNI4, stronger effect = lower value 1.02 | S. cerevisiae deletion strains, locus YNL248C, strain rpa49, stronger effect = lower value 1.03 | S. cerevisiae deletion strains, locus YNL250W, strain rad50, stronger effect = lower value 1.02 | S. cerevisiae deletion strains, locus YNL271C, strain bni1, stronger effect = lower value 1.02 | S. cerevisiae deletion strains, locus YNL298W, strain CLA4, stronger effect = lower value 0.998 | S. cerevisiae deletion strains, locus YNL307C, strain MCK1, stronger effect = lower value 1.02 | S. cerevisiae deletion strains, locus YNL322C, strain KRE1 (second series), stronger effect = lower value 1.01 | S. cerevisiae deletion strains, locus YNL322C, strain KRE1, stronger effect = lower value 1.01 | S. cerevisiae deletion strains, locus YNR049C, strain mso1, stronger effect = lower value 0.995 | S. cerevisiae deletion strains, locus YNR052C, strain pop2, stronger effect = lower value 1 | S. cerevisiae deletion strains, locus YOL006C, strain TOP1, stronger effect = lower value 1.11 | S. cerevisiae deletion strains, locus YOL012C, strain htz1 0.843 | S. cerevisiae deletion strains, locus YOL147C, strain pex11, stronger effect = lower value 1.02 | S. cerevisiae deletion strains, locus YOR001W, strain rrp6, stronger effect = lower value 0.969 | S. cerevisiae deletion strains, locus YOR061W, strain CKA2, stronger effect = lower value 1.01 | S. cerevisiae deletion strains, locus YOR069W, strain VPS5, stronger effect = lower value 1.01 | S. cerevisiae deletion strains, locus YOR070C, strain gyp1, stronger effect = lower value 1.01 | S. cerevisiae deletion strains, locus YOR080W, strain dia2, stronger effect = lower value 0.976 | S. cerevisiae deletion strains, locus YOR083W, strain WHI5, stronger effect = lower value 0.951 | S. cerevisiae deletion strains, locus YOR106W, strain vam3, stronger effect = lower value 0.975 | S. cerevisiae deletion strains, locus YOR136W, strain idh2, stronger effect = lower value 1.02 | S. cerevisiae deletion strains, locus YOR144C, strain elg1, stronger effect = lower value 1.02 | S. cerevisiae deletion strains, locus YOR184W, strain ser1, stronger effect = lower value 1.02 | S. cerevisiae deletion strains, locus YOR231W, strain MKK1, stronger effect = lower value 0.97 | S. cerevisiae deletion strains, locus YOR265W, strain rbl2, stronger effect = lower value 1 | S. cerevisiae deletion strains, locus YOR270C, strain vph1, stronger effect = lower value 1 | S. cerevisiae deletion strains, locus YOR290C, strain snf2, stronger effect = lower value 1.02 | S. cerevisiae deletion strains, locus YOR316C, strain cot1, stronger effect = lower value 1.02 | S. cerevisiae deletion strains, locus YPL051W, strain arl3, stronger effect = lower value 0.998 | S. cerevisiae deletion strains, locus YPL055C, strain LGE1, stronger effect = lower value 1.02 | S. cerevisiae deletion strains, locus YPL078C, strain atp4, stronger effect = lower value 0.986 | S. cerevisiae deletion strains, locus YPL106C, strain sse1, stronger effect = lower value 1.02 | S. cerevisiae deletion strains, locus YPL240C, strain hsp82, stronger effect = lower value 0.982 | S. cerevisiae deletion strains, locus YPL241C, strain CIN2, stronger effect = lower value 1 | S. cerevisiae deletion strains, locus YPL256C, strain CLN2, stronger effect = lower value 0.963 | S. cerevisiae deletion strains, locus YPR119W, strain clb2, stronger effect = lower value 1.01 | S. cerevisiae deletion strains, locus YPR141C, strain kar3, stronger effect = lower value 1.02 | S. cerevisiae deletion strains, locus YPR163C, strain tif3, stronger effect = lower value 1.02 | S. cerevisiae deletion strains, locus YPR167C, strain met16, stronger effect = lower value 1.01 | S. cerevisiae deletion strains, strain wtn01, stronger effect = lower value 1.02 | S. cerevisiae strains, strain wild type, stronger effect = lower value 1.01
